# An excerpt weighted towards active compounds, which were near 3.1% of everything screened.
# VDR inh: Inhibitors of the vitamin D receptor (VDR): qHTS. VDR-SRC2-3 peptide fluorescence polarization, 2 h. Potency, µM, without a hit: max response, negative = inhibition, most hits filed as inhibitors. Vitamin D3 receptor (Homo sapiens), P11473. hit rate 0.93% among 400,000; further: potency means the concentration at half of the fitted maximal effect; on the % scale 0 is the no-effect control and ±100 the full control effect
#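 The screen uses fluorescence polarization to detect compounds that interfere with recruitment of the SRC2-3 coactivator peptide to VDR; plates are read after 2 h at room temperature.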
# Vif-APOBEC3F blk: qHTS for Inhibitors of Vif-A3F Interactions: qHTS; HeLa A3F-eYFP + Vif (tagged APOBEC3F with the HIV-1 protein that degrades it), YFP fluorescence increase; Potency, µM (top dose mostly 46.1 µM), inactives show at the top dose activity, negative = active; hit rate 0.2% among 390,000; AID 602313, 2012; further: potency means the concentration at half of the fitted maximal effect; % of control where 0% means no effect; nearly all actives have a fitted effect of over 65% in size
#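 HeLa cells stably expressing A3F-eYFP plus Vif, plated and incubated overnight at 37 deg C, then exposed to compounds overnight at 37 deg C. Blocked degradation read as raised yellow fluorescence (Ex 488/Em 500-530).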
# TSHR antag: Antagonists of the Thyroid Stimulating Hormone Receptor: HTS campaign; AID 504810, 2011; hit rate 0.2% among 330,000; activity change, negative = inhibition, % at 11.5 µM; TSHR-expressing cells, TSH-stimulated cAMP HTRF, 2 h; active compounds read low;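 active means activity change below a set negative limit, meaning inhibition stronger than a set level, cut at about -70% in these data; inconclusive means activity change between two set negative limits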; further: on the % scale 0 is the no-effect control and ±100 the full control effect
#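 Cell-based HTRF cAMP assay; TSHR cells + compound, TSH EC80 (4nM final), 2 h, 37 deg C. Lysis with anti-cAMP cryptate and cAMP-d2, 30 min RT, read 665/620 nm.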
# PLK1 PBD inh: qHTS for Inhibitors of PLK1-PDB (polo-like kinase 1 - polo-box domain): Primary Screen. Plk1 PBD binding of FITC phosphopeptide, fluorescence polarization. Potency, µM, without a hit: max response, negative = inhibition, hits mostly inhibitors. hit rate 2.8% among 360,000; further: potency means the concentration at half of the fitted maximal effect; series mostly up to about 57 µM; on the % scale 0 is the no-effect control and ±100 the full control effect; nearly all actives have a fitted effect of over 65% in size
# Vif-A3G inh: qHTS for Inhibitors of Vif-A3G Interactions: qHTS; DNA dC->dU-editing enzyme APOBEC-3G (Homo sapiens), Q9HC16; HeLa A3G-eYFP + Vif (tagged APOBEC3G with the HIV-1 protein that degrades it), YFP fluorescence, overnight; Potency, µM (series often up to 46.1 µM), inactives show at the top dose activity, negative = active, most hits filed as inhibitors; hit rate 0.076% among 410,000; AID 602310, 2012; further: potency means the concentration at half of the fitted maximal effect; on the % scale 0 is the no-effect control and ±100 the full control effect; nearly all actives have a fitted effect of over 60% in size
# Target sequence (Q9HC16 whole entry, looked up): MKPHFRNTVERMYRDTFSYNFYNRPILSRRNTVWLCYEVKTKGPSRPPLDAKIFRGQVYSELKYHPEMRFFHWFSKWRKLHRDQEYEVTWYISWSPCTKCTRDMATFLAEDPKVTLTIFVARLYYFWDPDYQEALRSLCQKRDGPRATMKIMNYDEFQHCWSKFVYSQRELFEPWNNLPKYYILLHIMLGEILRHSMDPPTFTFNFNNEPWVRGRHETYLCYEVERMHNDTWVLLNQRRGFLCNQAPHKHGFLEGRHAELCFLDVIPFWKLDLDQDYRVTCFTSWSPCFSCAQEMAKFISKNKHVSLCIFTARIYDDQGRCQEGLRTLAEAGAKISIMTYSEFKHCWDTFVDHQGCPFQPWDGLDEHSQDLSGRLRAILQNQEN
#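 Read-out is eYFP fluorescence (Ex 488/Em 500-530) from Vif-expressing HeLa A3G-eYFP cells; more signal means A3G escaped Vif-mediated degradation. Cells plated overnight, compound pinned in, incubated overnight at 37 deg C.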
# * hit, by the source's call; ? = inconclusive; · = not tested or not shown; ! = not confirmed by another sample. Unless noted, the call rests on the fitted dose curve; in most records, active means well fitted curve in the direction sought with a large enough effect; inconclusive means small, poorly fitted or top-dose-only effect, or another doubt; inactive means no such curve, though single readings can be large; an effect the other way counts as inactive or inconclusive.
SMILES,VDR inh,Vif-APOBEC3F blk,TSHR antag,PLK1 PBD inh,Vif-A3G inh
CCCCCC(=O)Nc1cc(S(=O)(=O)O)cc2cc(S(=O)(=O)O)cc(O)c12,?,5.4%,·,5.97µM*,-0.1%
Cc1c(CC(=O)NCCCC(=O)O)c(=O)oc2cc3c(cc12)CCC(C)(C)O3,?,-3.2%,6.9,26.7µM*,-4.8%
Cc1ccc(NC(=O)c2ccc([N+](=O)[O-])o2)c(C)c1,0.1%,0.3%,-8.9,-10.3%,?
Cc1cc(C)n(/N=C/c2ccc(O)cc2)c(=O)c1C#N,-29.8%,15.4%,-1.3,29.9µM*,0.9%
COc1ccc(OC)c(/C=C/c2cc3ccccc3cn2)c1,·,·,·,·,2.2%
CC1(C)CC(=O)c2c(O)cc(O)cc2O1,11.8%,-0.8%,·,1.8%,1.1%
CCNC(=S)N(CCc1c(C)[nH]c2ccc(F)cc12)Cc1cccnc1,-28.6%,-0.6%,-34.2,18.9µM*,-5.4%
CCOC(=O)c1c(C)n(C)c2ccc(O)c(CN3CCC(C)CC3)c12,89.1µM*,5.3%,-6.5,-3.3%,1.1%
CCc1ccc(NC(=O)C2CCC(CNS(=O)(=O)c3ccc4c(c3)C(C)(C)C(=O)N4C)CC2)cc1 (stereo not drawn),17.3%,-3.1%,·,·,-4.0%
COc1ccc(/C(N)=N/OC(=O)c2ccco2)cc1,9.6%,-19.7%,-18.3,-2.4%,-0.6%
CC(=O)OCC(NC(=O)C(C)NC(=O)OC(C)(C)C)C1OC(n2cc(F)c(=O)[nH]c2=O)C(OC(C)=O)C1OC(C)=O (stereo not drawn),11.1%,·,·,·,-0.4%
O=C(NC1CCCCCC1)c1ccc(Br)o1,7.1%,-15.0%,-1.0,-7.8%,0.4%
O=S(=O)(Nc1ccccc1F)c1cccc(NC(=S)NCCN2CCOCC2)c1,35.5µM*,2.9%,-2.8,0.947µM*,-7.5%
O=C(NCCCN1CCOCC1)c1ccc2c(c1)N(Cc1ccccc1)CCS2,-5.1%,-5.6%,7.3,-6.0%,1.6%
CCN(CC)c1ccc(NC(=O)COc2ccccc2C#N)cc1S(=O)(=O)Nc1ccc(OC)cc1,7.5%,0.7%,-19.0,?,-3.2%
Cc1cc(NC(=O)/C(C#N)=C\c2ccc(-c3ccc(SC(F)F)cc3)o2)n(-c2ccccc2)n1,-11.5%,10µM*,·,41.5%,?
CCCCn1c(=O)n(-c2ccc(Br)cc2F)c(=O)c2c3c(sc21)CN(C(C)=O)CC3,-4.2%,1.3%,·,·,-5.0%
COc1ccc(C2Nc3cccc4cccc(c34)N2)cc1Br,-24.0%,-26.4%,-7.3,-26.0%,-1.4%
COc1ccc(-c2[nH]ncc2CN(CC2CCC(=O)N2)C(C)C)cc1F (stereo not drawn),?,-7.5%,0.2,26.7µM*,2.2%
COc1ccc(-n2c(SCc3ccc([N+](=O)[O-])cc3)nnc2-c2ccccc2)cc1,-19.7%,4.5%,132.8,-5.0%,-4.3%
COc1cc(/C=C(\C#N)C(N)=O)ccc1OS(=O)(=O)c1ccc(C)cc1,?,?,-8.6,?,-1.5%
CCC[N+](C)(C)c1ccc(/C=C/c2ccnc3ccccc23)cc1,·,·,·,·,8.7%
CN(C)c1ccc(-c2cncnc2-n2ccnc2)cc1,44.7µM*,·,·,·,·
O=C1NC(=O)/C(=C\c2ccc(OCc3cnc(Cl)s3)cc2)S1,-5.6%,-7.0%,-25.8,-23.7%,2.7%
COc1ccc(C2CC(=O)N(CC(=O)Nc3ccc(C(F)(F)F)cc3)c3ccccc3S2)cc1 (stereo not drawn),8.9%,-0.7%,·,·,5.1%
SMILES,VDR inh,Vif-APOBEC3F blk,TSHR antag,PLK1 PBD inh,Vif-A3G inh
COc1ccc(S(=O)(=O)NC2CCCCC2)cc1-n1cnnn1,-16.1%,6.7%,-0.5,26.7µM*,-1.9%
COc1cc(OC)c(-c2nn3c(-c4n[nH]c5c4CCC5)nnc3s2)cc1OC,-5.2%,·,·,·,-21.1%
CCOc1ccc2c(c1)C(NC(C)=O)C(=O)N2CCN1CCOCC1 (stereo not drawn),79.4µM*,0.1%,1.9,21.2µM*,-0.7%
COc1cccc(CNS(=O)(=O)c2c(C(=O)N3CCCCCC3)c(C)n(C)c2C)c1,-15.8%,-0.8%,-8.6,26.7µM*,5.0%
CCCN1C(=O)c2ccccc2NC1c1ccc(Cl)c(Cl)c1 (stereo not drawn),?,-18.7%,-2.7,21.2µM*,-7.1%
COc1ccc(OC)c(NC(=O)CSc2nnc(CNC(=O)c3ccco3)o2)c1,3.6%,0.8%,7.3,29.9µM*,1.0%
COc1ccccc1NS(=O)(=O)c1cc(NC(=O)C(C)(C)C)ccc1N1CCOCC1,-22.4%,-10.1%,-0.5,-1.4%,0.3%
Cc1cccc(CN2C(=O)c3ccccc3Sc3ccc(C(=O)NC4CCCCC4)cc32)c1,-6.9%,-7.0%,·,·,2.2%
Cc1cc(/C=N/NC(N)=S)c(C)n1-c1ccc(Cl)cc1,-28.4%,?,-8.4,29.9µM*,1.8%
Cn1c(C(=O)N2CCCC(C(=O)NCCc3ccccc3)C2)cc2sccc21 (stereo not drawn),6.5%,-0.8%,16.7,-2.6%,0.1%
Cc1cc(C(=O)OCC(=O)Nc2c(F)cccc2F)c(C)n1-c1ccccc1,?,4.8%,-6.8,21.2µM*,1.6%
COc1ccc(C(=O)CCN2CCCCCC2)cc1,28.2µM*,2.4%,-2.1,15.8µM*,-12.7%
CC(C)[C@H](NC(=O)[C@H](CCCCN)NC(=O)[C@@H](NC(=O)[C@@H]1CCCN1C(=O)[C@H](CCCN=C(N)N)NC(=O)[C@H](CCCN=C(N)N)NC(=O)[C@H](CCCCN)NC(=O)[C@H](CCCCN)NC(=O)CNC(=O)[C@@H](NC(=O)[C@@H]1CCCN1C(=O)[C@@H](N)CCCCN)C(C)C)C(C)C)C(=O)N[C@@H](Cc1ccc(O)cc1)C(=O)N1CCC[C@H]1C(=O)O,-2.3%,·,·,·,·
CN(C)c1cccc(C(=O)NCc2ccc3c(c2)OCO3)c1,-8.1%,-4.1%,-1.6,-17.4%,-1.3%
C#CCOC(=O)Nc1cccn(Cc2c(Cl)cccc2Cl)c1=O,-8.5%,3.3%,6.5,-4.8%,-27.6%
COC(=O)c1csc(C(=O)c2c[nH]c3ccccc23)n1,-0.4%,·,·,·,·
N#CC(=C=[N-])c1nc2ccccc2nc1-[n+]1ccccc1,?,0.3%,-6.7,26.7µM*!,0.4%
O=C(NCC1CCCN(C(=O)c2cccc(C(F)(F)F)c2)C1)c1ccc(F)cc1 (stereo not drawn),10.2%,-4.4%,-131.9*,-18.3%,5.0%
CC(C)C[C@H](NC(=O)[C@H](CC(C)C)NC(=O)[C@H](Cc1ccccc1)NC(=O)[C@@H](N)CO)C(=O)N[C@@H](CCCN=C(N)N)C(=O)N[C@@H](CC(N)=O)C(=O)O,2.1%,·,·,·,·
COc1ccccc1N=C1NC(=O)/C(=C/c2ccc(N(C)C)cc2)S1,-14.0%,8.91µM*,-9.8,20.0%,3.98µM*
O=c1c(-c2ccc(F)cc2)[n+]([O-])c2ccccc2n1OCc1ccccn1,?,1.5%,1.9,21.2µM*,1.0%
Cc1ccc(C(=O)Oc2csc(=S)n2C(=O)c2ccc(C)cc2)cc1,-30.4%,-9.8%,-6.0,2.99µM*,-1.0%
Cc1ccc(C(=O)CC(=O)c2ccccc2C)c(O)c1,-5.1%,-7.2%,1.1,47.1%,1.3%
COc1ccc(C(=O)CCN2CCN(c3ccccc3F)CC2)cc1,22.4µM*,0.1%,21.4,10.6µM*,-19.7%
O=C(CCCN1C(=O)/C(=C/c2ccccc2Cl)SC1=S)NNC(=O)c1ccc(Cl)cc1Cl,7.0%,?,9.7,-15.1%,2.0%
CC(C)Oc1ccc(C(=O)CCN2CCOCC2)cc1,44.7µM*,4.4%,·,?,-18.2%

# Assay outcomes as filed in PubChem.
